Rows were chosen to be rich in hits. Some 2% of all compounds tested hit in one or more screens of this group.
ID4 binder – binders of human ID4 protein, primary screen, biochemical, small molecule microarray, single point | DNA-binding protein inhibitor ID-4 (Homo sapiens), P47928 | Flag-ID4 binding, fluorescence F/B | calls only | 1.2% of 31,000 active | AID 624137, 2012; call rule not given here;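 note: a binder raises fluorescence above local background on the spot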
p53 PUMA act – mutant p53 pathway re-activators, primary screen, cell-based, SW480, luciferase, single point, HTS. AID 624151, 2012. 1.5% of 28,000 active. activation, % at 9.98 µM. SW480 PUMA-promoter luciferase, p53 mutant reactivation; in the data active = activation above about 52%; inconclusive = no clear call, values can overlap the other calls
STK33 kin inh – STK33 kinase inhibitors, primary screen, biochemical, luminescence, ADP-Glo, MBP substrate; Serine/threonine-protein kinase 33 (Homo sapiens), Q9BYT3; AID 2322, 2010; inhibition, % at 12.5 µM; 0.44% of 27,000 active; in the data active = inhibition above about 20%; inconclusive = no clear call, values can overlap the other calls
Target sequence (Q9BYT3 whole entry, looked up): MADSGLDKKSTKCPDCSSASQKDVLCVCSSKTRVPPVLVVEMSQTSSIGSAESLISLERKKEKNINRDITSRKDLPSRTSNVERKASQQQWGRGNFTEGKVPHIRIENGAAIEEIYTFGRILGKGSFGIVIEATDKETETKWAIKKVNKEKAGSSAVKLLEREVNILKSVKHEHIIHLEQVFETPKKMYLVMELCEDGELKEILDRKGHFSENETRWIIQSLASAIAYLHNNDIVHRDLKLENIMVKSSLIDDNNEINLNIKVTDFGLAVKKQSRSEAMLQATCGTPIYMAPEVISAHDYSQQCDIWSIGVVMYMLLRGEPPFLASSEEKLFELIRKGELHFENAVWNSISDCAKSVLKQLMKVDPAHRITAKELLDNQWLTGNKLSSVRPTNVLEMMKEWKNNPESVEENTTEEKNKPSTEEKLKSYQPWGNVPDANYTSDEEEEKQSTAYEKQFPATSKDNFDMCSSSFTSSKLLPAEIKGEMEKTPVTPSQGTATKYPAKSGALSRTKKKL
The depositor's hits bear a star; i = inactive; ? = inconclusive; nt = not tested or not shown; + = active, no number.

SMILES	ID4 binder	p53 PUMA act	STK33 kin inh
O=C(NCc1nc2ccccc2[nH]1)c1ccccc1	i	94*	3
Cn1cnnc1SCC(=O)c1ccc2c(c1)OCCO2	i	-14	-2
CS(=O)(=O)N(CC(=O)Nc1cccc(C(F)(F)F)c1)Cc1ccccc1	i	-8	-3
CCCn1c2ccccc2c2nnc(SCCC(=O)O)nc21	i	7	-1
O=S(=O)(NC[C@@H]1CCCN(Cc2ccc(OCCO)cc2)C1)c1cccc2cccnc12	nt	nt	-3
C[C@H](CO)N1C[C@H](C)[C@@H](CN(C)C(=O)Nc2cc(F)ccc2F)Oc2cc(C#CC3CCCC3)ccc2S1(=O)=O	i	nt	nt
COc1ncnc(OC)c1C	nt	nt	2
C[C@H]1CC[C@@H]2[C@@H](C(=O)c3c(O)c([C@]4(O)CC[C@@H](O)[C@H]5O[C@H]54)cn(O)c3=O)[C@@H](C)C=C[C@H]2C1	nt	nt	-5
Cc1ccc(-c2nc3ccccc3o2)cc1NC(=O)COc1ccccc1	i	-11	0
CNC[C@@H]1Oc2ncc(C#Cc3ccc(OC)c(OC)c3)cc2C(=O)N([C@H](C)CO)C[C@@H]1C	+	2	-1
COC(=O)c1ccc(NC(=O)CSc2nnc(-c3ccc(NC(C)=O)cc3)n2C)cc1	+	-15	2
NCCNc1ccc([N+](=O)[O-])c(Sc2nc3ccccc3[nH]2)c1	i	-18	-2
O=C(COc1ccc(Cl)cc1CO)Nc1ccc(F)cc1	i	69*	0
O=C(O)c1cn(C2CC2)c2cc(N3CCNCC3)c(F)cc2c1=O	i	nt	-2
O=C(COc1ccc(CO)cc1)Nc1ccc(F)cc1	i	23	5
C=CCNC(=O)[C@@H]1[C@H]2C(=O)O[C@H](c3ccccc3)[C@H](c3ccccc3)N2[C@H](c2ccc(OCCO)cc2)[C@@]12C(=O)Nc1ccc(C#Cc3ccc(OC)cc3)cc12	i	nt	15
CS(=O)(=O)N(CC(=O)Nc1cccc2ccccc12)c1ccc(I)cc1	i	24	-5
C[C@@H]1CN([C@H](C)CO)C(=O)c2cc(C3=CCCC3)cnc2O[C@H]1CN(C)C(=O)Cc1ccncc1	+	2	nt
CCOc1cccc2c(C)nc(Nc3nc4c(c(=O)[nH]3)CCCC4)nc12	i	-61	0
O=C1CC(CSc2ccc(Cl)cc2)=NN1c1nc2ccccc2s1	nt	nt	-1
C[C@@H]1CN([C@H](C)CO)C(=O)c2cc(NC(=O)CCCN(C)C)ccc2O[C@@H]1CN(C)C(=O)Nc1ccccc1	+	9	nt
COCCCNC(=O)[C@@]1(Sc2ccc(C)cc2)CC(=O)N(C2CCCCC2)[C@@H]1c1ccc(CO)cc1I	nt	nt	-7
Cc1ccc([N+](=O)[O-])cc1S(=O)(=O)NCc1cccnc1	i	-7	3
COc1ccccc1OCC(=O)Nc1ccccc1C(=O)N1C(C)CCCC1C (stereo unspecified)	i	-5	-1
CC(=O)Nc1ccc(OCC(=O)Nc2ccc3c(c2)oc2ccccc23)cc1	i	37	1
SMILES	ID4 binder	p53 PUMA act	STK33 kin inh
CCn1c(O)c(/C=C2/C=CC=N2)c(=O)[nH]c1=S	i	7	nt
Cc1ccc(NC(=O)COc2ccc(C(C)(C)C)cc2Br)c([N+](=O)[O-])c1	i	40	-5
O=S(=O)(N[C@@H]1CCCN(Cc2cccc(OCCO)c2)C1)c1cccc(F)c1	+	nt	1
C[C@H]1CN([C@@H](C)CO)C(=O)c2cc(C3=CCCCC3)cnc2O[C@H]1CN(C)S(=O)(=O)c1cn(C)cn1	+	-2	nt
O=C1O[C@H](c2ccccc2)[C@H](c2ccccc2)N2[C@H]1[C@@H](C(=O)N1CCCCCCC1)[C@]1(C(=O)Nc3ccc(C#CC4(O)CCCCCC4)cc31)[C@H]2c1ccccc1OCCO	i	nt	21*
CCOc1ccc(C)cc1S(=O)(=O)NCC1CCCO1 (stereo unspecified)	i	3	-1
O=C(O)CC(C(=O)Nc1ccc(Cl)cc1)N1CCCCC1 (stereo unspecified)	i	6	-1
Cc1nnc(SCC(=O)c2ccc3c(c2)OCCO3)s1	i	89*	4
O=C(O)COc1c(-c2ccccc2)oc2ccccc2c1=O	i	-11	3
CCOC(=O)c1ccc(COC(=O)c2cc3ccccc3cc2O)o1	i	-2	0
O=C(COc1ccccc1)Nc1ccc([N+](=O)[O-])cc1O	i	3	4
COc1ccccc1NC(=O)COc1ccc(Br)cc1CO	i	37	-7
Cc1cc(OCC(=O)Nc2ncn[nH]2)ccc1Cl	i	78*	0
Cc1ccn2cc(-c3cccc(NS(=O)(=O)c4cc([N+](=O)[O-])ccc4C)c3)nc2c1	i	111*	0
O=C1O[C@@H](c2ccccc2)[C@@H](c2ccccc2)N2[C@@H](c3ccccc3OCCO)[C@]3(C(=O)Nc4ccc(C#CCCO)cc43)[C@@H](C(=O)N3CCN(c4ncccn4)CC3)[C@H]12	i	nt	18
Cc1cc(Br)ccc1NC(=O)Cn1ccc([N+](=O)[O-])n1	i	1	-1
COc1cc(CNC23CC4CC(CC(C4)C2)C3)ccc1OCC(N)=O	+	-5	9
COc1cccc(NC(=O)CNC(=O)c2cccs2)c1	i	51*	1
COc1ccc(NC(=O)CNC(=O)c2ccco2)cc1	i	30	0
O=S(=O)(N[C@@H]1CCCN(Cc2ccc(OCCO)cc2)C1)c1cccc(F)c1	+	nt	-3
O=C(COc1ccccc1Cl)Nc1ccc2oc(-c3ccc(F)cc3Cl)nc2c1	i	-2	7
N#Cc1ccc(NC(=O)CCN2C(=O)c3ccccc3C2=O)cc1	i	39	-1
O=C(O)c1cc(F)cc(C(F)(F)F)c1	nt	nt	1
O=C(NCCc1c[nH]c2ccccc12)NC1CCCCC1	i	84*	-2
C=C(C(=O)O)C(CCCCC(C)O)C(=O)O (stereo unspecified)	i	4	-2
SMILES	ID4 binder	p53 PUMA act	STK33 kin inh
O=C1O[C@H](c2ccccc2)[C@H](c2ccccc2)N2[C@H]1[C@@H](C(=O)N1CCCCCCC1)[C@]1(C(=O)Nc3ccc(C#CCCO)cc31)[C@H]2c1ccccc1OCCO	i	nt	22*
COc1ccc(N2C(=O)CC(SCC(=O)Nc3ccc(C)c(C)c3)C2=O)cc1 (stereo unspecified)	i	-6	-3
CN1CCN(C(=O)CN(c2cccc(Cl)c2)S(=O)(=O)c2ccc(Cl)cc2)CC1	i	-4	-4
Cc1ccc2oc(C(=O)Nc3sc4c(c3C(=O)NCc3ccco3)CCC4)c(C)c2c1	i	2	0
CCCCC/C=C\C/C=C\C/C=C\CCCCCCC(=O)O	+	12	nt
Cc1ccc(S(=O)(=O)N2CCCC(C(=O)Nc3ccc4c(c3)OCCO4)C2)cc1 (stereo unspecified)	i	-2	3
c1ccc(CCn2c3ccccc3c3nnc(SCc4ccc5nonc5c4)nc32)cc1	i	61*	2
O=C(COc1ccc(Cl)cc1Cl)Nc1cccc(-c2nnc(-c3ccccc3)o2)c1	i	39	8
CO[C@H]1O[C@H](COC(=O)c2ccccc2)[C@@H](O)[C@H](O)[C@H]1OC(=O)c1ccccc1	nt	nt	0
CCc1ccc2oc(-c3cccc(NC(=O)COc4ccccc4)c3)nc2c1	i	82*	3
CCOc1cccc2cc(C(=O)NCc3cccnc3)c(=O)oc12	i	-9	2
O=C(Nc1ccccc1C(=O)NCc1ccco1)c1ccccc1Cl	i	0	-1
C[C@H](CO)N1C[C@H](C)[C@@H](CN(C)S(=O)(=O)c2cccs2)Oc2ccc(NC(=O)CCCN(C)C)cc2C1=O	+	6	nt
